In PubChem BioAssay (NCI):
The panel holds about 83,000 compounds, 20% with a hit somewhere; the sample as a whole holds those more often.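 96-well plates, one dose, 48 hours. Percent growth reported; active if below 10.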 Values without a mark were called inactive. Activity calls are given as the source filed them.

Assays:
Assay in all cases: NCI-60 one-dose screen, 48 h (100 = growth as untreated, 0 = no growth, -100 = all killed)
Conditions in all cases: 10 µM unless noted
[1] = test system: HCT-15 colon
[2] = test system: HT29 colon
[3] = test system: SNB-75 CNS
[4] = test system: SNB-19 CNS
[5] = test system: U251 CNS
[6] = test system: PC-3 prostate
[7] = test system: SK-MEL-5 melanoma
[8] = test system: UACC-62 melanoma
[9] = test system: LOX IMVI melanoma
[10] = test system: SK-MEL-28 melanoma

`O=C(CCc1nnc2sc(OCc3ccccc3)nn12)c1nc2ccc([N+](=O)[O-])cc2[nH]1` gave a growth [1] of 108%, a growth [2] of 107% and a growth [3] of 103%. For the same compound, the growth [4] was 108%, the growth [5] was 99.8% and the growth [6] was 94.4%. The growth [7] was 110%, the growth [8] was 96.6% and the growth [9] was 91.3%. The growth [10] was 115%.

`CCOc1ccccc1C(=O)/C=C/c1cc2ccccc2[nH]c1=O` was tested, and the growth [1] was -58.9% (active), the growth [2] was -44.6% (active) and the growth [3] was 21%. The growth [4] was -72.9% (active), the growth [5] was -92.2% (active) and the growth [6] was 14.9%. For the same compound, the growth [7] was -78.3% (active), the growth [8] was -65.3% (active) and the growth [9] was -81.8% (active). The growth [10] was -3.66% (active).

Compound `COc1ccc(C(=S)c2cc(OC)c(OC)c(OC)c2)cc1OC(=O)CCl` has a growth [1] of 14.3%, a growth [2] of 24% and a growth [3] of 53.8%. The growth [4] was 31.4%, the growth [5] was 4.79% (active) and the growth [6] was 14.1%. The growth [7] was -29.7% (active), the growth [8] was 47.9% and the growth [9] was 19.6%. The growth [10] was 67.8%.

With `O=C(/C(=C/c1ccc([N+](=O)[O-])cc1)SCc1ccc(Cl)cc1)c1ccc(F)cc1` the growth [1] was -16.5% (active), the growth [2] was -2.26% (active) and the growth [3] was 82.3%. For the same compound, the growth [4] was 35.6%, the growth [5] was -9.2% (active) and the growth [6] was 41.4%. For the same compound, the growth [7] was 69.9%, the growth [8] was 33.8% and the growth [9] was -18.3% (active). For the same compound, the growth [10] was 95.8%.

With `COC(=O)c1nc(-c2ccccc2)oc1S(=O)(=O)n1nc(-c2ccccc2)cc1N` the growth [1] was 63.6%, the growth [2] was 43.1% and the growth [3] was 93.4%. The growth [4] was 101%, the growth [5] was 97% and the growth [6] was 102%. For the same compound, the growth [7] was 94.7%, the growth [8] was 95.2% and the growth [9] was 72.3%. For the same compound, the growth [10] was 89.6%.

For `COc1ccc(/C=C(/C(=O)N2CCN(Cc3ccccc3)CC2)c2cc(OC)c(OC)c(OC)c2)cc1O`, the growth [1] was 59.7%, the growth [2] was 95.4% and the growth [3] was 49.2%. For the same compound, the growth [4] was 64.8%, the growth [5] was 66.1% and the growth [6] was 34.8%. The growth [7] was 33.3%, the growth [8] was 45% and the growth [9] was 60.2%. It also gave a growth [10] of 76.5%.

`COC(=O)c1ccc2c(c1)n(Cc1ccc3ccccc3c1)c[n+]2Cc1ccc2ccccc2c1` showed a growth [1] of 98.6%, a growth [2] of 10.1% and a growth [3] of 60.1%. The growth [4] was 33.1%, the growth [5] was 32.9% and the growth [6] was 29.6%. For the same compound, the growth [7] was 4.24% (active), the growth [8] was -15.9% (active) and the growth [9] was 23.9%. The growth [10] was 21.6%.

In the case of `COc1cccc2c1-c1ccccc1C2=O`, the growth [1] is reported as 33.3%, the growth [2] is reported as 17.5% and the growth [3] is reported as 18.1%. For the same compound, the growth [4] was 29%, the growth [5] was 17.8% and the growth [6] was 28.1%. The growth [7] was 9.97% (active), the growth [8] was 33.3% and the growth [9] was 40.3%. The growth [10] was 47.9%.

`COc1ccc(-c2cc(-c3nnc(SCC(=O)Nc4ccc(/C(C)=N\O)cc4)o3)c3ccccc3n2)cc1` gave a growth [1] of 100%, a growth [2] of 101% and a growth [3] of 98.3%. The growth [4] was 90.8%, the growth [5] was 101% and the growth [6] was 100%. For the same compound, the growth [7] was 99.2%, the growth [8] was 106% and the growth [9] was 97.7%. For the same compound, the growth [10] was 114%.

With `COC(=O)c1ccc(NC(=O)CSc2nc(-c3ccc(F)cc3)nc3ccccc23)cc1` the growth [1] was 89.3%, the growth [2] was 91.3% and the growth [3] was 79.4%. The growth [4] was 80.2%, the growth [5] was 63.1% and the growth [6] was 75.6%. It also gave a growth [7] of 74.3%, a growth [8] of 93.4% and a growth [9] of 64.8%. For the same compound, the growth [10] was 94.7%.

In the case of `Cc1ccccc1NC(=O)c1sc2nc(C)c(C(C)O)cc2c1N` (stereo not given), the growth [1] is reported as 35.3%, the growth [2] is reported as 3.12% (active) and the growth [3] is reported as 53.9%. The growth [4] was 32.5%, the growth [5] was 28.8% and the growth [6] was 60.9%. For the same compound, the growth [7] was 31.4%, the growth [8] was 25.5% and the growth [9] was 44.2%. The growth [10] was 67.2%.

With `COc1ccc(C2CC(c3ccc(OC)cc3O)=NN2c2ccc(S(N)(=O)=O)cc2)cc1` (stereo not given) the growth [1] was 33.6%, the growth [2] was 33.7% and the growth [3] was 58.2%. The growth [4] was 59.5%, the growth [5] was 40.9% and the growth [6] was 15.5%. The growth [7] was 49%, the growth [8] was 38.1% and the growth [9] was 52.5%. For the same compound, the growth [10] was 56.1%.

For `O=C1c2ccccc2C(=O)c2c1oc1c2c(=O)[nH]c2ccc(Cl)cc21`, the growth [1] was -31.1% (active), the growth [2] was 66.4% and the growth [3] was -9.01% (active). For the same compound, the growth [4] was 7.11% (active), the growth [5] was -77.5% (active) and the growth [6] was -33.3% (active). The growth [7] was 12.3%, the growth [8] was 75.1% and the growth [9] was 11.1%. For the same compound, the growth [10] was -11.8% (active).

In the case of `COC(=O)/C=C1\SC(=Nc2ccc(C(F)(F)F)cc2)N(CCc2c[nH]c3ccccc23)C1=O`, the growth [1] is reported as -71.4% (active), the growth [2] is reported as -34.1% (active) and the growth [3] is reported as 59.2%. For the same compound, the growth [4] was -51.7% (active), the growth [5] was -87.8% (active) and the growth [6] was -61.1% (active). The growth [7] was -88.8% (active), the growth [8] was -62.5% (active) and the growth [9] was -97% (active). The growth [10] was -58.9% (active).

In the case of `Cc1nccc2c3ccc(OCc4cn(-c5ccc(Cl)cc5)nn4)cc3n(CC(C)C)c12`, the growth [1] is reported as 18.7%, the growth [2] is reported as 1.3% (active) and the growth [3] is reported as 55.8%. It also gave a growth [4] of 38.9%, a growth [5] of 26.9% and a growth [6] of 17.4%. The growth [7] was -78.3% (active), the growth [8] was 24.2% and the growth [9] was 3.05% (active). It also gave a growth [10] of 25.2%.

Work on `CC1(C)CC[C@]2(c3nnc(-c4ccncc4)o3)CC[C@]3(C)C(=CC[C@@H]4[C@@]5(C)CCC(=O)C(C)(C)[C@@H]5CC[C@]43C)[C@@H]2C1` yielded a growth [1] of 71.8%, a growth [2] of 77.5% and a growth [3] of 88.7%. The growth [4] was 78.7%, the growth [5] was 76.9% and the growth [6] was 47.5%. For the same compound, the growth [7] was 74.3%, the growth [8] was 67.3% and the growth [9] was 72.2%. For the same compound, the growth [10] was 83.5%.

In the case of `COc1ccc(/C=C(/C(=O)N2CCCC2)c2cc(OC)c(OC)c(OC)c2)cc1`, the growth [1] is reported as 39.6%, the growth [2] is reported as 11.6% and the growth [3] is reported as 32%. The growth [4] was 46.8%, the growth [5] was 25.1% and the growth [6] was 26.3%. It also gave a growth [7] of 15%, a growth [8] of 44.1% and a growth [9] of 54.2%. For the same compound, the growth [10] was 73.9%.

Work on `NC(=N\N=C\c1ccccc1O)/C(N)=N/N=C/c1ccccc1O` yielded a growth [1] of 66%, a growth [2] of 73.8% and a growth [3] of 84.4%. It also gave a growth [4] of 84.4%, a growth [5] of 82.7% and a growth [6] of 56.1%. For the same compound, the growth [7] was 84.6%, the growth [8] was 68.9% and the growth [9] was 48.6%. For the same compound, the growth [10] was 90.5%.

`[2H]c1cc2c(c([2H])c1F)/C(=C/c1[nH]c(C)c(C(=O)NCCN(CC)CC)c1C)C(=O)N2` showed a growth [1] of 29.9%, a growth [2] of 19% and a growth [3] of 50.4%. The growth [4] was 85.4%, the growth [5] was 66.5% and the growth [6] was 28.3%. The growth [7] was 51%, the growth [8] was 67% and the growth [9] was 26.5%. The growth [10] was 64.7%.

With `Cn1c2c(c3ccc(-c4ccn[nH]4)cc3c1=O)C(=O)c1ccccc1-2` the growth [1] was 15.7%, the growth [2] was 18.9% and the growth [3] was 71%. The growth [4] was 27.4%, the growth [5] was 13.5% and the growth [6] was 63.2%. For the same compound, the growth [7] was 21.1%, the growth [8] was 47.9% and the growth [9] was 0.163% (active). The growth [10] was 88.6%.

For `CN1CCN(C(=O)[C@@]2(C)CC[C@]3(C)CC[C@]4(C)C(=CC[C@@H]5[C@@]6(C)CC[C@H](OC(=O)c7cccnc7)C(C)(C)[C@@H]6CC[C@]54C)[C@@H]3C2)CC1`, the growth [1] was -46.9% (active), the growth [2] was 8.46% (active) and the growth [3] was 90.4%. The growth [4] was 19.8%, the growth [5] was -69.8% (active) and the growth [6] was 46.8%. The growth [7] was 64.4%, the growth [8] was 82.1% and the growth [9] was -26.4% (active). The growth [10] was 76.7%.

In the case of `C=C(C)[C@@H]1CCC=C2CC[C@]3(C)[C@H](CC[C@@H]4[C@@]5(C)CCCNC(C)(C)[C@@H]5CC[C@]43C)[C@H]21`, the growth [1] is reported as -17.7% (active), the growth [2] is reported as 3.02% (active) and the growth [3] is reported as 100%. For the same compound, the growth [4] was 15.3%, the growth [5] was -73% (active) and the growth [6] was 38.2%. For the same compound, the growth [7] was 81.9%, the growth [8] was 87.7% and the growth [9] was -43.4% (active). It also gave a growth [10] of 96.7%.

For `COc1cc(C2=N/C(=C\c3cc4ccccc4nc3Oc3ccccc3)C(=O)N2C(=N)N)cc(OC)c1OC`, the growth [1] was 91.3%, the growth [2] was 64.2% and the growth [3] was 6.51% (active). It also gave a growth [4] of 32.3%, a growth [5] of 50.6% and a growth [6] of 70.4%. For the same compound, the growth [7] was 83.5%, the growth [8] was 50% and the growth [9] was 66.9%. For the same compound, the growth [10] was 78.4%.

`Nc1n[nH]c2cccc(C#Cc3cccc(NC(=O)c4cc(N5CCOCC5)cc(C(F)(F)F)c4)c3)c12` showed a growth [1] of 36.9%, a growth [2] of 22.6% and a growth [3] of 71.5%. It also gave a growth [4] of 83.9%, a growth [5] of 56.3% and a growth [6] of 69%. It also gave a growth [7] of 55.7%, a growth [8] of 14% and a growth [9] of 18.6%. For the same compound, the growth [10] was 24.5%.

For `CCOC(=O)c1c(C)nc2c(c1N)CC(=O)N2CCc1ccccc1`, the growth [1] was 17.2%, the growth [2] was 6.02% (active) and the growth [3] was 80.1%. It also gave a growth [4] of 22.4%, a growth [5] of 31.8% and a growth [6] of 17.3%. For the same compound, the growth [7] was 3.27% (active), the growth [8] was 32.1% and the growth [9] was 9.25% (active). It also gave a growth [10] of 39.9%.

With `Cc1cc(Nc2nc(SCc3ccc(C(=O)Nc4ccc(F)cc4N)cc3)nn3cccc23)n[nH]1` the growth [1] was 22.6%, the growth [2] was 4.22% (active) and the growth [3] was 29.2%. For the same compound, the growth [4] was 43.8%, the growth [5] was 25% and the growth [6] was 28%. The growth [7] was 7.54% (active), the growth [8] was 24.2% and the growth [9] was 30.1%. The growth [10] was 68.7%.
